In all, about 48,000 compounds went through this assay and about 13,000 (27%) showed an effect of 50% or more. Some of the results follow.
test system: Wolbachia pipientis; experiment: Anti-Wolbachia Cell-Based Screen; type: functional; design: scale not given: in the data most compounds retested in dose-response had high values; conditions: 5 µM

SMILES	Percent Effect
COCCn1c2c(ccc1=O)CCN(Cc1ccoc1)CC2	106.6%
OCC1CCN(Cc2cc3c(cc2Br)OCCO3)CC1	-6.909%
NS(=O)(=O)c1ccc(F)c(C(=O)NCCSc2ccccn2)c1	2.11%
CCOc1ccc(OCc2nccc(-c3cc(C(=O)O)ccn3)n2)cc1	-79.36%
CN1CCCC1c1nnc2n1CCN(S(=O)(=O)c1ccccc1Cl)CC2 (stereo not drawn)	104.7%
NC(=O)C1CCN(C(=O)NCc2ccccc2Cn2cncn2)CC1	-13.11%
CC(CNC(=O)N1CCN(c2cnccn2)CC1)Cc1cccs1 (stereo not drawn)	-7.53%
Cc1cc(CNC(=O)NCc2cccs2)no1	116.2%
CCSCCn1c(=O)n(Cc2ccc(F)cc2)c2ncc(C(=O)O)cc21	-21.36%
Cc1nc(CN2CCO[C@H]3CN(C(=O)c4cccn4C)C[C@H]32)cs1	4.285%
COC(=O)CN1N=C(C(=O)N2CCCC2)S(=O)(=O)c2ccccc21	18.69%
Cn1ccnc1CNC(=O)N1CCCC(Cc2nccn2C)C1 (stereo not drawn)	-2.047%
CCc1nnc(CN(C)c2nccc(CCC(F)(F)F)n2)o1	-5.519%
Cc1nnc2ccc(C(=O)N3CCSC(C)(C)C3)cn12	-5.569%
Fc1cccc(N2CCCC3(CN(Cc4nccs4)CCO3)C2)c1.O=C(O)C(F)(F)F.O=C(O)C(F)(F)F (stereo not drawn)	-19.19%
Cc1noc(OCCOc2ccc(C#N)cc2)n1	1.206%
CSCCC(=O)N1CCN(CC(C)(C)O)CC1	-39.31%
O=C1CCC(=O)N1CCN1CCOC(c2ccsc2)C1 (stereo not drawn)	-5.454%
Cc1nc(C)c(S(=O)(=O)NC(=O)c2sccc2C)s1	101.5%
COCc1c(C(=O)N2CCCC(C(=O)c3nccn3C)C2)noc1C (stereo not drawn)	-5.481%
CCC(C)n1cnc(S(=O)(=O)N(C)c2cccnc2N(C)C)c1 (stereo not drawn)	2.284%
O=C(Nc1cc(C(F)(F)F)c[nH]c1=O)N1CCCSCC1	-10.12%
O=C1OCCN1CC(=O)N1C[C@H]2CC[C@@H]1CN(C(=O)c1cccnc1)C2	-9%
COc1ccc(CN2CCC3(CC2)CC(CC(=O)NC(C)C)CO3)cc1.O=C(O)C(F)(F)F (stereo not drawn)	102.4%
CCOCCNC(=O)c1cccnc1N1CCCC1c1ccccn1 (stereo not drawn)	122.4%
Cc1c[nH]nc1C1CN(c2cnccn2)CCO1 (stereo not drawn)	155.2%
CC(=O)NCC(=O)N1CCC(C2CCN(Cc3ccc(Cl)cc3)C2)CC1 (stereo not drawn)	-7.699%

SMILES	Percent Effect
Cc1nc(N(C)C)nc(N(C)CCc2ccncc2)c1C	13.66%
O=C(NCCc1ccn(-c2ccccc2)n1)N1CCC1	5.708%
CC(C)N[C@@H]1CO[C@H](CNC(=O)c2ccccc2)[C@H]1O	-5.064%
Cc1cc(C)n(C2CCN(S(=O)(=O)N3CCOCC3)CC2)n1	108%
CC1CCCN(C(=O)CCc2cccnc2)C1 (stereo not drawn)	-4.583%
COc1ccnc(N(C)Cc2ccco2)n1	6.13%
CC(=O)N1CCOC2(CCN(C(=O)C3CC3)CC2)C1	104.2%
Cc1nc(NC2CCN(S(=O)(=O)c3ccccc3)CC2)[nH]c(=O)c1C	93.81%
CCCNC(=O)c1cnc(N(C)C)nc1COC	7.705%
CCc1nnsc1C(=O)N1CCCC(COc2ccc(F)cc2)C1 (stereo not drawn)	-1.511%
Nc1cc(-c2c[nH]nc2C2CCCCN2C(=O)C2CCCC2)ccn1 (stereo not drawn)	118.9%
O=C(NCCCC(=O)N1CCN(CC2CC2)c2ccccc21)C1CC1	-7.741%
C1CCN(CCN2CCCCC2C2OCCO2)CC1 (stereo not drawn)	105.6%
Cn1cc(CN2CCO[C@H]3CN(Cc4ccsc4)C[C@H]32)cn1	-4.934%
CC(NC(=O)Cc1cc2c(cc1Cl)OCCO2)c1ccncn1 (stereo not drawn)	-8.722%
CC(CN1CCOCC1)NC(=O)c1cccc2cn[nH]c12 (stereo not drawn)	6.229%
Cc1ccc(NC2CCN(C(=O)C(C(C)C)n3cncn3)CC2)nn1 (stereo not drawn)	114.7%
Cc1cc(C)n(C2CN(C(=O)CN3C(=O)CSc4ccccc43)C2)n1	2.557%
Cc1noc(C)c1CCC(=O)N[C@@H]1CCC[C@@H](Oc2cccnc2)[C@@H]1O	114.3%
CN(Cc1ccco1)Cc1ccccc1CNC(=O)c1cnccn1	7.808%
CSc1ccccc1CN1C[C@@H]2CC[C@H](C1)N(CC1CC1)C2=O	-21.61%
Cc1cccc(C(=O)N2CCN(c3ccc(-n4cccc4)nn3)CC2)c1	0.6328%
COCC1CN(Cc2cc(C)on2)Cc2cn(CC3CCCC3)nc21.O=C(O)C(F)(F)F.O=C(O)C(F)(F)F (stereo not drawn)	1.452%
c1ccc(-c2nc(SCc3nnc(C4CC4)o3)n[nH]2)nc1	-8.457%
N#Cc1ccc(OC2CCN(C(=O)c3cncc(Br)c3)CC2)nc1	3.966%
O=C(O)C(F)(F)F.O=C(c1cnccn1)N1CCOCC2(CCN(C3CCOCC3)C2)C1 (stereo not drawn)	8.846%

Source: ChEMBL document CHEMBL3988442, “University of Dundee, Small-Polar-MMV Screening Library” (2021)
